# Screen size: about 5,500 compounds; about 2,000 (36%) were called active. Another 18% or so got no clear call; they are omitted. The list shows a part of the results. A number with no mark means an inactive call. Rule as the data show it: active = normalized growth mostly below about 0.91 (no sharp cut-off); inconclusive = no clear call, values can overlap the other calls; inactive = mostly above about 0.92.
# Assay: chemical genetic growth profiling, strain panel (AID 1159580);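 also: tested at 20 µM; growth read once vehicle control cultures reached saturation at 30 °C; 1 = growth at the plate median or of vehicle wells; lower values mean less growth of the strain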
# Details: S. cerevisiae deletion strains, growth OD
smiles,measurement,setting,value
CCC1(O)CC(OC2CC(N(C)C)C(OC3CC(O)C(OC4CCC(=O)C(C)O4)C(C)O3)C(C)O2)c2c(cc3c(c2O)C(=O)c2c(O)cccc2C3=O)C1C(=O)OC (stereo not drawn),normalized growth,"locus YAL013W, strain DEP1, active compounds read low",0.986
same,normalized growth,"locus YBR021W, strain FUR4, active compounds read low",1.07
same,normalized growth,"locus YBR229C, strain ROT2, active compounds read low",1
same,normalized growth,"locus YCL029C, strain bik1, active compounds read low",1
same,normalized growth,"locus YDL035C, strain GPR1, active compounds read low",0.978
same,normalized growth,"locus YDL074C, strain BRE1, active compounds read low",0.998
same,normalized growth,"locus YDL101C, strain DUN1, active compounds read low",0.992
same,normalized growth,"locus YDL134C, strain PPH21, active compounds read low",1.01
same,normalized growth,"locus YDL185W, strain tfp1, active compounds read low",1.01
same,normalized growth,"locus YDL192W, strain arf1, active compounds read low",1.01
same,normalized growth,"locus YDR101C, strain arx1, active compounds read low",1.01
same,normalized growth,"locus YDR150W, strain NUM1, active compounds read low",1
same,normalized growth,"locus YDR162C, strain NBP2, active compounds read low",0.981
same,normalized growth,"locus YDR318W, strain mcm21, active compounds read low",1.01
same,normalized growth,"locus YDR388W, active compounds read low",1.01
same,normalized growth,"locus YDR502C, strain sam2, active compounds read low",1
same,normalized growth,"locus YEL061C, strain CIN8, active compounds read low",1.01
same,normalized growth,"locus YER110C, active compounds read low",1.01
same,normalized growth,"locus YER155C, strain BEM2, active compounds read low",1.01
same,normalized growth,"locus YER167W, strain BCK2, active compounds read low",1.01
same,normalized growth,"locus YGL078C, strain dbp3, active compounds read low",1.01
same,normalized growth,"locus YGL086W, strain mad1, active compounds read low",0.992
same,normalized growth,"locus YGL248W, strain PDE1, active compounds read low",0.981
same,normalized growth,"locus YGR135W, strain pre9, active compounds read low",1.01
same,normalized growth,"locus YGR229C, strain SMI1, active compounds read low",0.96
same,normalized growth,"locus YGR252W, strain gcn5, active compounds read low",1.03
same,normalized growth,"locus YHR030C, strain SLT2, active compounds read low",1
same,normalized growth,"locus YHR079C, strain IRE1 (second series), active compounds read low",1.01
same,normalized growth,"locus YHR094C, strain hxt1, active compounds read low",1.01
same,normalized growth,"locus YHR129C, strain ARP1, active compounds read low",0.995
same,normalized growth,"locus YHR200W, strain rpn10, active compounds read low",1.01
same,normalized growth,"locus YIL066C, strain RNR3, active compounds read low",1
same,normalized growth,"locus YIL073C, strain SPO22, active compounds read low",1.04
same,normalized growth,"locus YIL125W, strain kgd1, active compounds read low",1
same,normalized growth,"locus YIR030C, strain dcg1, active compounds read low",1.01
same,normalized growth,"locus YJL095W, strain BCK1, active compounds read low",0.983
same,normalized growth,"locus YJL134W, strain LCB3, active compounds read low",1.01
same,normalized growth,"locus YJL168C, strain set2, active compounds read low",1.01
same,normalized growth,"locus YJL187C, strain SWE1 (second series), active compounds read low",0.998
same,normalized growth,"locus YJR043C, strain POL32, active compounds read low",0.986
same,normalized growth,"locus YJR075W, strain HOC1, active compounds read low",0.975
same,normalized growth,"locus YKL009W, strain mrt4, active compounds read low",1.01
same,normalized growth,"locus YKL068W, active compounds read low",1
same,normalized growth,"locus YKL085W, strain MDH1 (second series), active compounds read low",0.993
same,normalized growth,"locus YKL085W, strain MDH1, active compounds read low",0.993
same,normalized growth,"locus YKR001C, strain vps1, active compounds read low",1.01
same,normalized growth,"locus YLR039C, strain RIC1, active compounds read low",0.981
same,normalized growth,"locus YLR058C, strain SHM2, active compounds read low",1
same,normalized growth,"locus YLR102C, strain apc9, active compounds read low",1.01
same,normalized growth,"locus YLR262C, strain YPT6, active compounds read low",0.958
same,normalized growth,"locus YLR268W, strain sec22, active compounds read low",0.98
same,normalized growth,"locus YLR330W, strain CHS5, active compounds read low",1
same,normalized growth,"locus YLR342W, strain FKS1 (second series), active compounds read low",0.976
same,normalized growth,"locus YLR371W, strain rom2, active compounds read low",1.01
same,normalized growth,"locus YLR418C, strain cdc73, active compounds read low",1.01
same,normalized growth,"locus YML016C, strain PPZ1, active compounds read low",0.997
same,normalized growth,"locus YML032C, strain rad52, active compounds read low",0.893 (active)
same,normalized growth,"locus YML124C, strain tub3, active compounds read low",0.999
same,normalized growth,"locus YMR078C, strain ctf18, active compounds read low",1.01
same,normalized growth,"locus YMR223W, strain ubp8, active compounds read low",1
same,normalized growth,"locus YMR263W, strain SAP30, active compounds read low",0.998
same,normalized growth,"locus YMR307W, strain GAS1, active compounds read low",0.601
same,normalized growth,"locus YNL067W, strain RPL9B, active compounds read low",0.992
same,normalized growth,"locus YNL233W, strain BNI4, active compounds read low",0.997
same,normalized growth,"locus YNL250W, strain rad50, active compounds read low",0.999
same,normalized growth,"locus YNL271C, strain bni1, active compounds read low",1
same,normalized growth,"locus YNL298W, strain CLA4, active compounds read low",1.02
same,normalized growth,"locus YNL307C, strain MCK1, active compounds read low",1.01
same,normalized growth,"locus YNR052C, strain pop2, active compounds read low",0.996
same,normalized growth,"locus YOL006C, strain TOP1, active compounds read low",0.812
same,normalized growth,"locus YOL012C, strain htz1",0.589
same,normalized growth,"locus YOL147C, strain pex11, active compounds read low",1.01
same,normalized growth,"locus YOR061W, strain CKA2, active compounds read low",1
same,normalized growth,"locus YOR069W, strain VPS5, active compounds read low",1
same,normalized growth,"locus YOR136W, strain idh2, active compounds read low",1
same,normalized growth,"locus YOR144C, strain elg1, active compounds read low",1
same,normalized growth,"locus YOR184W, strain ser1, active compounds read low",0.982
same,normalized growth,"locus YOR316C, strain cot1, active compounds read low",1.01
same,normalized growth,"locus YPR119W, strain clb2, active compounds read low",1.02
same,normalized growth,"locus YPR141C, strain kar3, active compounds read low",0.986
same,normalized growth,"locus YPR163C, strain tif3, active compounds read low",1.02
same,normalized growth,"locus YPR167C, strain met16, active compounds read low",1
same,normalized growth,"strain wtn01, active compounds read low",0.983

# Reference: PubChem BioAssay AID1159580 (chemical genetic matrix, 2015)
